The full list was thinned out, with hits kept by preference.
Pf Dd2 growth = qHTS Primary assay for Inhibitors of Plasmodium falciparum Dd2 growth in vitro; actives 4.3% (n = 120,000); AID 1347417, 2020; P. falciparum Dd2 growth, SYBR Green, 72 h; Potency, µM (top dose mostly 28.9 µM), for the others: at the top dose activity, negative = inhibition, most hits filed as inhibitors; active = well fitted inhibition curve with a large enough effect;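 also: plate controls were DMSO vehicle for no effect and reference drug for full effect; nearly all actives have a fitted effect of over 65% in size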
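Infected erythrocytes (Dd2, 0.3% parasitemia, 2.5% hematocrit final) are added to compound in RPMI-1640/Albumax II medium, grown 72 h at 37C in low oxygen, then lysed with saponin/Triton-X containing SYBR Green and read by fluorescence.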
* hit, by the source's call; i = inactive; [ ] = another dose, or the depositor's remark. Potency is read from the fitted curve at half-maximal effect.

SMILES | Pf Dd2 growth
NCCCN1C(=O)CC[C@H]2CN(C(=O)c3cnn4ccccc34)CC[C@H]21 | -4.5%
CCOc1cccc(-c2nc(C3CCOC3)no2)c1 (configuration not stated) | 14.9%
COc1ccc(NC(=O)c2ccc3c(c2)CCN3S(=O)(=O)c2ccc(C)cc2)cc1Cl | 8.91µM*
COc1ccc(C(=O)N2CC[C@H](c3nc4ccccc4n3C)C2)cc1OC | -10.4%[44.1 µM]
Cc1ccc(NC(=O)/C(C#N)=C\c2ccc(Cl)cc2Cl)cc1C | 8.3%
Cc1ccccc1C(=O)Nc1ccc2nc(Nc3cccc(C(F)(F)F)c3)cc(C)c2c1 | -8.6%
CC1=C[C@@H](CN2CCC(C(N)=O)CC2)[C@H](C(C)C)C[C@H]1Cc1nnc(-c2ccncc2)o1 | -11.0%[44.1 µM]
COc1ccccc1-c1nc(C(=O)NCc2cccs2)n2ccccc12 | i
Cc1ccc(Nc2c(-c3ccc(C)s3)nc3ncccn23)cc1 | -19.1%
Cc1cc(C(=O)NCC2(COc3ccc(S(C)(=O)=O)cc3)C[C@@H](O)[C@@H](O)C2)no1 (some centres not stated) | 4.4%[44.1 µM]
Cn1nccc1C(=O)N1CCCC(c2noc(COc3ccccc3F)n2)C1 (configuration not stated) | 72.6%
CCn1cc(S(=O)(=O)NCC(=O)N2CCCCCNC(=O)CC2c2ccccc2)cn1 (configuration not stated) | 25.7%
CCc1cccc(NC(=O)Cn2c(-c3cnccn3)nc(C)c(CCO)c2=O)c1 | i
COc1ccc(CN2CCn3c(nnc3-c3ccc(Cl)cc3)C2)cc1 | -23.0%
CNC(=O)[C@@H](C1CC1)N1CCC[C@H]1C(=O)NC(C)(C)C | 20.4%[44.1 µM]
O=C(O)CCn1ncc2cc(OC3CCN(C(=O)c4cc(F)ccc4Cl)CC3)ccc21 | -10.4%
Cc1cccc(NC(=O)CSc2nc3c([nH]c4ccccc43)c(=O)n2-c2ccc(F)cc2)c1C | 4.47µM*
Nc1c(C(=O)Nc2ccccc2Cl)nnn1Cc1cccc(Cl)c1 | 7.08µM*
COc1cccc(C(=O)N2CCc3[nH]nc(C(=O)NC4CCN(C)CC4)c3C2)c1 | 6.3%
Cc1cc(F)cc(CN2CCOCC3(C2)CN([S+](=O)([O-])c2ccccc2)C3)c1 | 33.1%[44.1 µM]
CC(NC(=O)C1CCN(C(=O)c2ncn3c2COC(c2ccccc2)C3)CC1)c1ccc(F)cc1 (configuration not stated) | i
CC(=O)N1CCCC(c2[nH]ccc2C(=O)NCCc2cccs2)C1 (configuration not stated) | 5.9%
CSCC(=O)N[C@H]1CCN2C(=O)c3cc(-c4cccs4)ccc3NC(=O)[C@H]12 | i
C#CCNC(=O)c1nc(-c2cccnc2)c2cnccn12 | i
Cn1ncc(N2CCCC(CC(=O)NCc3ccccn3)C2)cc1=O (configuration not stated) | 5.5%
SMILES | Pf Dd2 growth
CS(=O)(=O)N1CCCCCNC(=O)CC1c1ccccc1 (configuration not stated) | 0.0%
COc1ccccc1N1CCN([C@@H]2[C@H](O)[C@H](CO)O[C@@H]2CNC(=O)Nc2ccc(F)cc2F)CC1 | i
CCOc1ccc(NC(=O)NCc2c(-n3cccc3)sc3c2CCCC3)cc1 | 30.4%
O=C(CS(=O)(=O)c1nc(-c2ccc(Cl)cc2)cn1-c1ccccc1)Nc1ccc(F)cc1F | -1.1%
COCCNC(=O)C1COC2(CCN(C(=O)c3ccc(OC)cc3)CC2)N1C(=O)c1ccccc1C (configuration not stated) | -11.0%
O=C(C1CCc2nnc(-c3cccc(C(F)(F)F)c3)n21)N1CCOCC1 (configuration not stated) | 13.4%
c1coc(CN2CCc3c(sc4ncnc(N5CCOCC5)c34)C2)c1 | 8.91µM*
COc1cccc(CCC(=O)N2CCC(n3cc(-c4nc(-c5ccccc5)no4)nn3)C2)c1 (configuration not stated) | -22.1%
O=C(Cc1ccc2c(c1)OCO2)N1CC(COc2ccccc2)C2(C1)CN(c1ccccc1)C2 (configuration not stated) | i
COc1ccc(CN2Cc3[nH]nc(-c4cccc(NC(C)=O)c4)c3CC2=O)cc1 | -18.5%[44.1 µM]
CN(C)c1ccc(CCNC(=O)[C@H]2CNC[C@H](C(=O)N3CCCC3)C2)cc1 | 0.4%
CCCC(=O)N1CCc2cc(OC)c(OC)cc2C1COc1ccc2c(C)cc(=O)oc2c1 (configuration not stated) | 7.08µM*
Cc1ccccc1C(=O)N1CCC(n2cc(-c3nc(-c4ccccc4)no3)nn2)CC1 | -18.8%
O=C(NCc1ccc(C(=O)N2CCCCC2)cc1)C1NCCc2[nH]cnc21 (configuration not stated) | -8.3%
O=C(Nc1cccc(F)c1)Nc1ccnn1C1CCN(C(=O)C2CCC2)CC1 | -14.2%
COc1cccc(S(=O)(=O)N2CC3(Cc4ccccc4NC3=O)C2)c1 | -4.5%
CN1C(=O)CO[C@H]2CN(C3CCOCC3)C[C@H]21 | 18.1%[44.1 µM]
CCOc1ccc(N2C(=O)N(Cc3ccc(C)cc3C)c3ccccc3S2(=O)=O)cc1 | 10µM*
COCCN1C(=O)c2ccccc2C(C(=O)Nc2nc3ccccc3s2)C12CCCCC2 (configuration not stated) | 2.51µM*
CN1C(=O)COC[C@@H]1[C@H](O)c1ccc(NC(=O)c2cnccn2)cc1 | -16.0%[44.1 µM]
CN1C[C@H]2CN(C(=O)c3cccnc3)CCN2C1=O | -1.9%[44.1 µM]
N#Cc1ccc(N2CCN(C(=O)c3cccc(C(F)(F)F)c3)CC2=O)cc1 | -12.6%
COc1cccc(CSc2nc(-c3ccccc3OC)nc3c2Cc2c(CO)cnc(C)c2O3)c1 | 5.01µM*
COCC(=O)N1CCC2(CCN(Cc3cc(C4CC4)n[nH]3)CC2)C(CO)C1 (configuration not stated) | 15.5%
O=C(Nc1ccc2c(c1)N(C1CCCC1)C(=O)c1ccccc1S2)c1ccccc1 | 2.8%
SMILES | Pf Dd2 growth
Cc1noc(C)c1-c1cc(-c2ccccc2F)cn2cncc12 | 7.08µM*
COc1cc2c(cc1CN1CCCC(CO)(CC=C(C)C)C1)OCCO2 (configuration not stated) | 7.94µM*
CNC(=O)[C@H]1C[C@H](Oc2cccnc2)CN1C(=O)Nc1ccc2c(c1)OCCO2 | i
O=C1NC(=NC2CCCC2)C2(CCN([S+](=O)([O-])c3ccccc3)C2)N1c1cc(F)cc(F)c1 (configuration not stated) | -13.7%
Cc1ccc(-c2noc(CSc3nnc(Cc4ccccc4)n3-c3cccc(C)c3)n2)cc1 | 9.5%
COC(=O)c1ccccc1NC(=O)N(Cc1ccc(C)cc1)Cc1cccn1-c1nnc(N2CCCC2=O)s1 | 1.7%
COc1ccccc1CN1C[C@@H]2C(C(=O)NCc3ccccc3)=NO[C@@H]2C1 | -22.6%[44.1 µM]
COCCN1CCNc2nc(CNCc3cccc(Cl)c3)n(Cc3ccccc3)c2C1=O | i
CN(C)c1cccc(C(=O)N2CCNc3cnc(Nc4cccc(C(F)(F)F)c4)nc3C2)c1 | 7.94µM*
O=C(C1CC(=O)N(c2n[nH]c3cccc(F)c23)C1)N1CCN(c2ccc(F)cc2)CC1 (configuration not stated) | -21.4%
Cn1nnnc1SCCNCc1ccccc1Cl | -22.6%
O=C(Nc1cc(Cl)ccc1O)c1cc2nc(-c3ccc4c(c3)OCO4)cc(C(F)(F)F)n2n1 | 1.58µM*
CC(C)Oc1cccc2c1c(NC(=O)C1CC(=O)N(C)C1)nn2Cc1ccccc1 (configuration not stated) | -11.2%

High-throughput results as filed in PubChem.
